PubChem BioAssay (NCATS)
Results filed as inconclusive are left out. Activity calls are given as the source filed them. Calls come from the whole dose curve; as a rule, active = well fitted inhibition curve with a large enough effect; inconclusive = small, poorly fitted or top-dose-only effect; inactive = flat fitted curve, though single readings scatter.

Columns and labels:
[1] = qHTS profiling for inhibitors of Plasmodium falciparum proliferation (AID 504749);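 note: 0% = DMSO vehicle and full inhibition = artemisinin control; nearly all actives have a fitted effect of over 60% in size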; settings: P. falciparum in erythrocytes, SYBR Green DNA, 72 h, at 28.7 µM (top of the series)
Outline: (§1)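 SYBR Green fluorescence (ex 485 nm, em 535 nm) reports parasite DNA after 72 h compound exposure of infected red cells at 0.3% parasitemia, 2.5% hematocrit; signal normalized to 0.29 uM artemisinin and vehicle wells.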

3D7 = experiment: as above; settings: P. falciparum in erythrocytes, SYBR Green DNA, 72 h; series mostly up to 28.7 µM
Outline: as §1

7G8 = experiment: as above; settings: P. falciparum in erythrocytes, SYBR Green DNA, 72 h; series mostly up to 28.7 µM
Outline: as §1

AA1029 = experiment: as above; settings: P. falciparum in erythrocytes, SYBR Green DNA, 72 h; series mostly up to 28.7 µM
Outline: as §1

AS120 = experiment: as above; settings: P. falciparum in erythrocytes, SYBR Green DNA, 72 h; series mostly up to 28.7 µM
Outline: as §1

ATS189 = experiment: as above; settings: P. falciparum in erythrocytes, SYBR Green DNA, 72 h; series mostly up to 28.7 µM
Outline: as §1

ATS95 = experiment: as above; settings: P. falciparum in erythrocytes, SYBR Green DNA, 72 h; series mostly up to 28.7 µM
Outline: as §1

C2A = experiment: as above; settings: P. falciparum in erythrocytes, SYBR Green DNA, 72 h; series mostly up to 28.7 µM
Outline: as §1

CP185 = experiment: as above; settings: P. falciparum in erythrocytes, SYBR Green DNA, 72 h; series mostly up to 28.7 µM
Outline: as §1

CP191 = experiment: as above; settings: P. falciparum in erythrocytes, SYBR Green DNA, 72 h; series mostly up to 28.7 µM
Outline: as §1

CP192 = experiment: as above; settings: P. falciparum in erythrocytes, SYBR Green DNA, 72 h; series mostly up to 28.7 µM
Outline: as §1

CP194 = experiment: as above; settings: P. falciparum in erythrocytes, SYBR Green DNA, 72 h; series mostly up to 28.7 µM
Outline: as §1

CP201 = experiment: as above; settings: P. falciparum in erythrocytes, SYBR Green DNA, 72 h; series mostly up to 28.7 µM
Outline: as §1

CP203 = experiment: as above; settings: P. falciparum in erythrocytes, SYBR Green DNA, 72 h; series mostly up to 28.7 µM
Outline: as §1

CP211 = experiment: as above; settings: P. falciparum in erythrocytes, SYBR Green DNA, 72 h; series mostly up to 28.7 µM
Outline: as §1

CP215 = experiment: as above; settings: P. falciparum in erythrocytes, SYBR Green DNA, 72 h; series mostly up to 28.7 µM
Outline: as §1

CP217 = experiment: as above; settings: P. falciparum in erythrocytes, SYBR Green DNA, 72 h; series mostly up to 28.7 µM
Outline: as §1

CP237 = experiment: as above; settings: P. falciparum in erythrocytes, SYBR Green DNA, 72 h; series mostly up to 28.7 µM
Outline: as §1

CP238 = experiment: as above; settings: P. falciparum in erythrocytes, SYBR Green DNA, 72 h; series mostly up to 28.7 µM
Outline: as §1

CP247 = experiment: as above; settings: P. falciparum in erythrocytes, SYBR Green DNA, 72 h; series mostly up to 28.7 µM
Outline: as §1

OCl
inactive: activity, negative = inhibition ([1]; parasite line A) 10.5% | activity, negative = inhibition ([1]; parasite line B) 2% | Potency (3D7) | Potency (7G8) | Potency (AA1029) | Potency (AS120) | Potency (ATS189) | Potency (ATS95) | Potency (C2A) | Potency (CP185) | Potency (CP191) | Potency (CP192) | Potency (CP194) | Potency (CP201) | Potency (CP203) | Potency (CP211) | Potency (CP215) | Potency (CP217) | Potency (CP237) | Potency (CP238) | Potency (CP247)

O=C1N=C2SCCN2C(=O)C1Cc1ccc(Cl)cc1 (stereo not drawn)
inactive: activity, negative = inhibition ([1]; parasite line A) 18.3% | activity, negative = inhibition ([1]; parasite line B) 17.2% | Potency (3D7) | Potency (7G8) | Potency (AA1029) | Potency (AS120) | Potency (ATS189) | Potency (ATS95) | Potency (C2A) | Potency (CP185) | Potency (CP191) | Potency (CP192) | Potency (CP194) | Potency (CP201) | Potency (CP203) | Potency (CP211) | Potency (CP215) | Potency (CP217) | Potency (CP237) | Potency (CP238) | Potency (CP247)

Cc1cccc(C)c1NC(=O)C1CCCCN1C (stereo not drawn)
inactive: activity, negative = inhibition ([1]; parasite line A) -4.61% | activity, negative = inhibition ([1]; parasite line B) -9.47% | Potency (3D7) | Potency (7G8) | Potency (AA1029) | Potency (AS120) | Potency (ATS189) | Potency (ATS95) | Potency (C2A) | Potency (CP185) | Potency (CP191) | Potency (CP192) | Potency (CP194) | Potency (CP201) | Potency (CP203) | Potency (CP211) | Potency (CP215) | Potency (CP217) | Potency (CP237) | Potency (CP238) | Potency (CP247)

CC(C)(COP(=O)(O)OP(=O)(O)OC[C@H]1O[C@@H](n2cnc3c(N)ncnc32)[C@H](O)[C@@H]1OP(=O)(O)O)C(O)C(=O)NCCC(=O)NCCS (stereo partly drawn)
inactive: activity, negative = inhibition ([1]; parasite line A) 7.03% | activity, negative = inhibition ([1]; parasite line B) 2.39% | Potency (3D7) | Potency (7G8) | Potency (AA1029) | Potency (AS120) | Potency (ATS189) | Potency (ATS95) | Potency (C2A) | Potency (CP185) | Potency (CP191) | Potency (CP192) | Potency (CP194) | Potency (CP201) | Potency (CP203) | Potency (CP211) | Potency (CP215) | Potency (CP217) | Potency (CP237) | Potency (CP238) | Potency (CP247)

CN1C(=O)C[C@@H](C(=O)N[C@@H](Cc2cnc[nH]2)C(=O)N2CCC[C@H]2C(N)=O)NC1=O
inactive: activity, negative = inhibition ([1]; parasite line A) 13.6% | activity, negative = inhibition ([1]; parasite line B) -7.4% | Potency (3D7) | Potency (7G8) | Potency (AA1029) | Potency (AS120) | Potency (ATS189) | Potency (ATS95) | Potency (C2A) | Potency (CP185) | Potency (CP191) | Potency (CP192) | Potency (CP194) | Potency (CP201) | Potency (CP203) | Potency (CP211) | Potency (CP215) | Potency (CP217) | Potency (CP237) | Potency (CP238) | Potency (CP247)

Nc1nc(=O)n([C@@H]2CS[C@H](CO)O2)cc1F
inactive: activity, negative = inhibition ([1]; parasite line A) 2.36% | activity, negative = inhibition ([1]; parasite line B) 4.33% | Potency (3D7) | Potency (7G8) | Potency (AA1029) | Potency (AS120) | Potency (ATS189) | Potency (ATS95) | Potency (C2A) | Potency (CP185) | Potency (CP191) | Potency (CP192) | Potency (CP194) | Potency (CP201) | Potency (CP203) | Potency (CP211) | Potency (CP215) | Potency (CP217) | Potency (CP237) | Potency (CP238) | Potency (CP247)

CCC(C)[C@@H](N)C(=O)O (stereo partly drawn)
inactive: activity, negative = inhibition ([1]; parasite line A) 11.4% | activity, negative = inhibition ([1]; parasite line B) 24.4% | Potency (3D7) | Potency (7G8) | Potency (AA1029) | Potency (AS120) | Potency (ATS189) | Potency (ATS95) | Potency (C2A) | Potency (CP185) | Potency (CP191) | Potency (CP192) | Potency (CP194) | Potency (CP201) | Potency (CP203) | Potency (CP211) | Potency (CP215) | Potency (CP217) | Potency (CP237) | Potency (CP238) | Potency (CP247)

OB(O)O
inactive: activity, negative = inhibition ([1]; parasite line A) 8.7% | activity, negative = inhibition ([1]; parasite line B) 9.31% | Potency (3D7) | Potency (7G8) | Potency (AA1029) | Potency (AS120) | Potency (ATS189) | Potency (ATS95) | Potency (C2A) | Potency (CP185) | Potency (CP191) | Potency (CP192) | Potency (CP194) | Potency (CP201) | Potency (CP203) | Potency (CP211) | Potency (CP215) | Potency (CP217) | Potency (CP237) | Potency (CP238) | Potency (CP247)

ClC(Cl)Cl
inactive: activity, negative = inhibition ([1]; parasite line A) 5.74% | activity, negative = inhibition ([1]; parasite line B) 10.9% | Potency (3D7) | Potency (7G8) | Potency (AA1029) | Potency (AS120) | Potency (ATS189) | Potency (ATS95) | Potency (C2A) | Potency (CP185) | Potency (CP191) | Potency (CP192) | Potency (CP194) | Potency (CP201) | Potency (CP203) | Potency (CP211) | Potency (CP215) | Potency (CP217) | Potency (CP237) | Potency (CP238) | Potency (CP247)

NCCO/C=C/[C@H](N)C(=O)O
inactive: activity, negative = inhibition ([1]; parasite line A) 6.56% | activity, negative = inhibition ([1]; parasite line B) 15.6% | Potency (3D7) | Potency (7G8) | Potency (AA1029) | Potency (AS120) | Potency (ATS189) | Potency (ATS95) | Potency (C2A) | Potency (CP185) | Potency (CP191) | Potency (CP192) | Potency (CP194) | Potency (CP201) | Potency (CP203) | Potency (CP211) | Potency (CP215) | Potency (CP217) | Potency (CP237) | Potency (CP238) | Potency (CP247)

COc1cc(S(C)=O)ccc1-c1nc2ncccc2[nH]1 (stereo not drawn)
inactive: activity, negative = inhibition ([1]; parasite line A) 6.38% | activity, negative = inhibition ([1]; parasite line B) -9.68% | Potency (3D7) | Potency (7G8) | Potency (AA1029) | Potency (AS120) | Potency (ATS189) | Potency (ATS95) | Potency (C2A) | Potency (CP185) | Potency (CP191) | Potency (CP192) | Potency (CP194) | Potency (CP201) | Potency (CP203) | Potency (CP211) | Potency (CP215) | Potency (CP217) | Potency (CP237) | Potency (CP238) | Potency (CP247)

Cc1ncc(C[n+]2csc(CCOP(=O)(O)O)c2C)c(N)n1
inactive: activity, negative = inhibition ([1]; parasite line A) -5.57% | activity, negative = inhibition ([1]; parasite line B) 6.98% | Potency (3D7) | Potency (7G8) | Potency (AA1029) | Potency (AS120) | Potency (ATS189) | Potency (ATS95) | Potency (C2A) | Potency (CP185) | Potency (CP191) | Potency (CP192) | Potency (CP194) | Potency (CP201) | Potency (CP203) | Potency (CP211) | Potency (CP215) | Potency (CP217) | Potency (CP237) | Potency (CP238) | Potency (CP247)

OCC(O)CO
inactive: activity, negative = inhibition ([1]; parasite line A) 7.74% | activity, negative = inhibition ([1]; parasite line B) 7.55% | Potency (3D7) | Potency (7G8) | Potency (AA1029) | Potency (AS120) | Potency (ATS189) | Potency (ATS95) | Potency (C2A) | Potency (CP185) | Potency (CP191) | Potency (CP192) | Potency (CP194) | Potency (CP201) | Potency (CP203) | Potency (CP211) | Potency (CP215) | Potency (CP217) | Potency (CP237) | Potency (CP238) | Potency (CP247)
